Bioassay records: PubChem, National Center for Advancing Translational Sciences (NCATS)
The sample as a whole holds a higher share of hits than the screen did.
PNC assembly inh = perinucleolar compartment assembly inhibition | PC3M PTB-GFP, PNC prevalence imaging, 16 h; hits give low values | activity change (PNC), negative = inhibition, % at 10 µM | hit rate 3.1% among 140,000 | AID 2417;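 active means readout at or below -70, meaning at least 70% loss of cells showing the perinucleolar compartment, a nuclear body marking cancer cells; inconclusive means readout between -30 and a set limit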;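 further: plate controls were DMSO wells for no effect and camptothecin positive control wells for full effect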
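Compounds are pinned in duplicate onto adhered PC3M cells stably expressing GFP-tagged PTB and incubated 16 h at 37 C. Cells are then fixed, nuclei stained with Hoechst, and PNC-positive cells counted.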
HTT ATP protect = Huntington cell model cytoprotection by ATP luminescence; PC12 HTT-Q103 induced, cytoprotection, ATP luminescence, 40 h; Potency, µM (series often up to 56.4 µM), for inactives: cytoprotection (ATP increase), hits mostly activators; hit rate 0.14% among 230,000; further: potency means the concentration at half of the fitted maximal effect; % of control where 0% means no effect; nearly all actives have a fitted effect of over 45% in size
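PC12 cells stably carrying ecdysone-inducible Htt exon 1 (Q103)–GFP were induced with 100 nM tebufenozide (final) alongside library compounds in a dose series. Cytoprotection was scored as retained ATP by ATPlite luminescence.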
HttQ103 aggreg = mutant huntingtin aggregation inhibition; PC12 HttQ103-GFP aggregates, Acumen cytometry, 40 h; Potency, µM (titrated, usually from 46.1 µM), for inactives: top-dose activity change, negative = inhibition, hits mostly inhibitors; hit rate 1.1% among 220,000; AID 1688; further: potency means the concentration at half of the fitted maximal effect; on the % scale 0 is the no-effect control and ±100 the full control effect; nearly all actives have a fitted effect of over 60% in size
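Aggregate formation scored by laser-scanning cytometer (488 excitation, 500–530 emission) in lysed PC12 cells expressing Q103-GFP after 100 nM tebufenozide induction; library tested in dose series, with ATPLite reagent added in the multiplex.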
Active calls of the source: *; ? = inconclusive; . = not tested or not shown; [ ] = remark or other dose. Unless noted, the call rests on the fitted dose curve; in most records, active means well fitted curve in the direction sought with a large enough effect; inconclusive means small, poorly fitted or top-dose-only effect, or another doubt; inactive means no such curve, though single readings can be large; an effect the other way counts as inactive or inconclusive.

SMILES | PNC assembly inh | HTT ATP protect | HttQ103 aggreg
O=C(Nc1ccc2c(c1)OCCO2)C1CCN(C(=O)c2ccc(Br)cc2)CC1 | 6 | 4%[0.074 µM] | 2%
CCOC(=O)C1(C)/C(=N/Nc2ccc(S(N)(=O)=O)cc2)C(=O)C(=O)N1c1ccccc1 (configuration not stated) | . | 20% | 4%
CC(=O)N1N=C(c2ccco2)CC1c1cccs1 (configuration not stated) | -3 | 5%[10 µM] | ?
Cn1c2ccccc2c2cc(C(=O)NNC(=O)CCl)sc21 | . | -35% | 16µM*
CCc1sc(C(=O)NCCc2ccc(S(N)(=O)=O)cc2)cc1Br | . | -8% | 13%
CN(C)CCCCCNCCCNC(=O)/C=N\O | ? | 5% | 2%[9.22 µM]
CCCCCCC1CC(CC(=O)Nc2ccc([N+](=O)[O-])cc2)C(=O)O1 (configuration not stated) | -104* | 20%[1.9 µM] | -14%
Nc1nc(-c2nonc2N)no1 | . | -4% | 2%
NC(=O)c1cc2ccc(O)cc2oc1=Nc1ccccc1 | 52 | -21% | 7.1µM*
CC(=O)C1CCN(Cc2ccccc2)CC1 | 25 | -7% | 0%
Cc1cc(NC(=O)CCC(=O)N(CCC(C)C)CC(=O)NCC2CCCO2)no1 (configuration not stated) | 0 | 14% | -5%
O=C(Nc1cccc(-c2nc3cccnc3s2)c1)c1cccnc1Cl | . | 22%[10 µM] | 0%[9.22 µM]
O=C(COC(=O)C12CC3CC(CC(C3)C1)C2)Nc1ncc(Cl)cc1Cl | -88* | 8% | -2%
CCOC(=O)c1ccccc1NC(=O)CSc1nnc(COc2ccccc2)n1CC | -25 | -2%[10 µM] | -6%
Cc1nn(Cc2ccc(Cl)cc2)c(C)c1NC(=O)CCCn1nc(C)c([N+](=O)[O-])c1C | 26 | 25%[10 µM] | -1%
O=C(NNC(=O)c1sccc1-n1cccc1)Nc1ccccc1 | . | 0%[10 µM] | 17%
O=C(NC1CCCC1)C(c1cc2c(cc1[N+](=O)[O-])OCO2)N1CCCC1 (configuration not stated) | . | -6% | 14%
COc1cccc(C(=O)Nc2cc3c(cc2Cl)OCCCO3)c1 | -13 | . | 4%
CCC(=O)N(Cc1ccco1)c1nc(-c2cc(OC)ccc2OC)cs1 | -100* | 1%[10 µM] | -11%
O=C(N1CCCCC1)C1(c2ccccc2)CCOCC1 | -12 | 8% | -10%
NC(=O)N/N=C/c1ccccc1OCC(=O)NCc1ccccc1 | ? | . | -6%
CCOc1cccc(=O)c2c(C)n(Cc3ccco3)c(C)c12 | -100* | 0% | 10%
CCOC(=O)Nc1ccc2c(CN3C(=O)NC4(CCCC4)C3=O)cc(=O)oc2c1 | -100* | -1%[10 µM] | 0%
CCC(C(=O)OC)n1cnc2c(nnn2-c2cccc(Cl)c2)c1=O (configuration not stated) | 40 | 9% | ?
CCOC(=O)c1cnc2c(c(C)nn2CC)c1NC1CC1 | . | -39% | 13%
SMILES | PNC assembly inh | HTT ATP protect | HttQ103 aggreg
CC(C)NC(=O)N(Cc1ccc(Cl)cc1)Cc1cccs1 | . | -7%[10 µM] | 10%[9.22 µM]
CSc1nc(C)cc(Oc2ccc(OCC(N)=O)nn2)n1 | . | -26% | 0%
CN1CC=C2C(C#N)=C(N)C(C#N)(C#N)[C@H](c3ccoc3)[C@H]2C1 | -81* | -6% | 2%
Cc1ccc2c(C(=O)CSc3ccccc3)c(C)[nH]c2c1 | 4 | 8%[10 µM] | 2%
CCc1cccc(CC)c1NC(=O)CN1C2CCCC1CC(NC(=O)Nc1cccc(OC)c1)C2 (configuration not stated) | . | -2%[10 µM] | 5%[9.22 µM]
C[n+]1cccc(/C=N/Nc2nc(Cl)c(C#N)c(Cl)c2Cl)c1 | . | 32%[10 µM] | 28%[9.22 µM]
Cc1cccnc1NC(=O)CCCN1C(=O)c2ccccc2C1=O | -7 | -6%[10 µM] | 0%
